For some of these results: Measured potencies and affinities stand elsewhere.

This passage reports Percent Effect results from ChEMBL document CHEMBL3988442, “University of Dundee, Small-Polar-MMV Screening Library” (2021).

Common to all, as to design: scale not given: direction of the effect not stated beside the values
Experiment [1] has as its target Protein translocase subunit SecA (Escherichia coli (strain K12)) (UniProt P10408). The experiment in a line: Assay to Identify E. coli SecA ATPase Inhibitors. Conditions: 30 µM. The format is functional.
For experiment [2], the target named is T1, Ubiquitin-activating enzyme e1, putative (Leishmania donovani (strain BPK282A1)) (UniProt E9BSI1).
T1 sequence (whole entry): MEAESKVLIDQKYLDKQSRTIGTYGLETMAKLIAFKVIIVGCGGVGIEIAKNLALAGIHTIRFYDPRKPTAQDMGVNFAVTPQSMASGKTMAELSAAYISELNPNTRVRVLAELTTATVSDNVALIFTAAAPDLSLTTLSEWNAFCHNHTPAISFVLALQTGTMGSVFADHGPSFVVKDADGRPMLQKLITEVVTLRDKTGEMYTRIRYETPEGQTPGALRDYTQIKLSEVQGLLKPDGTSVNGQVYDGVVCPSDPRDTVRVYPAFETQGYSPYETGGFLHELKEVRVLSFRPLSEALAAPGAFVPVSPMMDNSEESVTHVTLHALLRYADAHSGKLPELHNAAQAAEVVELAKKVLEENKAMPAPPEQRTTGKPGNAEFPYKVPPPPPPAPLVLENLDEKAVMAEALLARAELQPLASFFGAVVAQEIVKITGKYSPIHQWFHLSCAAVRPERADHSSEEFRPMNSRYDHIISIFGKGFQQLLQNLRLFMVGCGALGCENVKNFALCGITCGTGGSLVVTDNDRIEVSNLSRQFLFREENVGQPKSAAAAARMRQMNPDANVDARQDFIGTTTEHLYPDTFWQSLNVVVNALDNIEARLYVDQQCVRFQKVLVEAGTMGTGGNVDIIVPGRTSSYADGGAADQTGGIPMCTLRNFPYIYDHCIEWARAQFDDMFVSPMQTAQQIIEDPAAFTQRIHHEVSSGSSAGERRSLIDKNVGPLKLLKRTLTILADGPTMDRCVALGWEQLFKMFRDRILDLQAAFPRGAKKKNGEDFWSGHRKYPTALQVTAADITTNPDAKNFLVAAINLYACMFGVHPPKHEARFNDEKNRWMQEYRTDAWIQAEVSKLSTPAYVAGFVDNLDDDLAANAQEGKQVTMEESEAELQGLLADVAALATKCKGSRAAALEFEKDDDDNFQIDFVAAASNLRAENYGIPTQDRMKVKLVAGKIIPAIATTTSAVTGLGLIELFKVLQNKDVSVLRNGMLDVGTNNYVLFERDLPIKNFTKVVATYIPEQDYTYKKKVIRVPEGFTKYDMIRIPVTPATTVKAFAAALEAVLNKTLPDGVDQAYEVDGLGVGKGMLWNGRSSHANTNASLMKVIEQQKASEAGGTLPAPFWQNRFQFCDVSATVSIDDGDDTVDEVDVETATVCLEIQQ
The experiment in a line: Leishmania donovani Ubiquitin Activating Enzyme (LdE1). The format is functional. The note with it: 30 µM.

The target of experiment [3] is AMP-activated protein kinase, AMPK (Homo sapiens) (UniProt P54646+O43741+P54619+Q9UGJ0+Q9Y478+Q13131+Q9UGI9). The experiment in a line: AMP-dependent Kinase enzyme assay. An in vitro enzyme assay that detects ADP turnover that is directly proportional to AMPK activity. This uses naive AMPK that is activated during the assay with MK-8722. The format is functional. The note with it: 30 µM.

The target of experiment [4] is Sialic acid-binding Ig-like lectin 9 (Homo sapiens) (UniProt Q9Y336). The experiment in a line: Hs-Siglec9 ALPHAscreen SOP 20170721. The note with it: 10 µM. For orientation: Alpha assays give light when donor and acceptor beads are brought close together.
Sequence of Sialic acid-binding Ig-like lectin 9 (Homo sapiens) (Q9Y336 whole entry): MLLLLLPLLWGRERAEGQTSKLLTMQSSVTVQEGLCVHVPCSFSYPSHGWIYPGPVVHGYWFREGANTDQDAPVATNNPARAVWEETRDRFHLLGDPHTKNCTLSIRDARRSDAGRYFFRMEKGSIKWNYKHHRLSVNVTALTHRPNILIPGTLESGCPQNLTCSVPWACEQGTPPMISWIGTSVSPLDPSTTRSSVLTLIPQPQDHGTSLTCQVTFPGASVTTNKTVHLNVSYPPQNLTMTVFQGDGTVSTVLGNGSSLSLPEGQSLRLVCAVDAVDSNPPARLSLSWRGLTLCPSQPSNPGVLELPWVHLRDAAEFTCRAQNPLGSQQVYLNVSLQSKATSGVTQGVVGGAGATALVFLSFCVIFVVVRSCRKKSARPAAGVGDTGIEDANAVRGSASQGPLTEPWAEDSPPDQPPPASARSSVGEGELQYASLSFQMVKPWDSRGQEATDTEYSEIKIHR
Another experiment deals with Trypanosoma cruzi. The experiment in a line: Trypanosoma cruzi phosphomannomutase and mannose-1-phosphate guanylyltransferase assay. The format is functional. The note with it: 10 µM.
Experiment [5] has as its target T2, Arginase-2, mitochondrial (Homo sapiens) (UniProt P78540).
T2 sequence (whole entry): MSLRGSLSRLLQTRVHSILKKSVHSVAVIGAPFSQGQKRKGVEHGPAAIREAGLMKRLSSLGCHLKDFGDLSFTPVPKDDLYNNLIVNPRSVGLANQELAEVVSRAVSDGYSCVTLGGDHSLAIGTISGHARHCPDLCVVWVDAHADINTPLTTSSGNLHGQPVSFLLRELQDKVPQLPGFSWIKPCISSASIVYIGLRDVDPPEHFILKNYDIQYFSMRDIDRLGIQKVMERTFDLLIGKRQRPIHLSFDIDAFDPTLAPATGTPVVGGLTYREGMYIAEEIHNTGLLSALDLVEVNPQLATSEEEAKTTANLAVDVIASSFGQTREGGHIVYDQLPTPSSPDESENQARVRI
Nature of the experiment: in vitro enzyme assay to detect the production of urea directly proportional to the activity of Arginase II. Also: in the data most compounds retested in dose-response had high values. The format is functional. Conditions: 33.3 µM.

The target in experiment [6] is T3, Proteasome subunit beta (Trypanosoma cruzi) (UniProt O96673).
T3 sequence (whole entry): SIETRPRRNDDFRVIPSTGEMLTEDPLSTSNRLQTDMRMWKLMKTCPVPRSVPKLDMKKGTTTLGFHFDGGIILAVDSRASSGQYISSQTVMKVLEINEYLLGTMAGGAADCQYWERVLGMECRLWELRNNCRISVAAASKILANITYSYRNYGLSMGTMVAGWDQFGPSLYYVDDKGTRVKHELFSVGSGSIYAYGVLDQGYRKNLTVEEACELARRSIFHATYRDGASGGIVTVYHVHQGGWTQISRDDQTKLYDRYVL
The experiment in a line: Trypanosoma cruzi proteasome chymotrypsin-like activity (TcProtChymo) assay. Also: in the data most compounds retested in dose-response had high values. The format is functional. Conditions: 9.37 µM.

For another experiment, the species on record is Homo sapiens. The experiment in a line: To identify inhibition of the IFN signalling (Jak-Stat) pathway via expression of an eGFP reporter gene under the control of an IFN-stimulated response element (ISRE) containing MxA promoter. The format is functional. Conditions: 30 µM. On the technique in general: A reporter such as luciferase makes a cellular process visible.

The target in experiment [7] is T4, Tyrosyl-tRNA synthetase, putative (Trypanosoma cruzi (strain CL Brener)) (UniProt Q4DSP6).
T4 sequence (whole entry): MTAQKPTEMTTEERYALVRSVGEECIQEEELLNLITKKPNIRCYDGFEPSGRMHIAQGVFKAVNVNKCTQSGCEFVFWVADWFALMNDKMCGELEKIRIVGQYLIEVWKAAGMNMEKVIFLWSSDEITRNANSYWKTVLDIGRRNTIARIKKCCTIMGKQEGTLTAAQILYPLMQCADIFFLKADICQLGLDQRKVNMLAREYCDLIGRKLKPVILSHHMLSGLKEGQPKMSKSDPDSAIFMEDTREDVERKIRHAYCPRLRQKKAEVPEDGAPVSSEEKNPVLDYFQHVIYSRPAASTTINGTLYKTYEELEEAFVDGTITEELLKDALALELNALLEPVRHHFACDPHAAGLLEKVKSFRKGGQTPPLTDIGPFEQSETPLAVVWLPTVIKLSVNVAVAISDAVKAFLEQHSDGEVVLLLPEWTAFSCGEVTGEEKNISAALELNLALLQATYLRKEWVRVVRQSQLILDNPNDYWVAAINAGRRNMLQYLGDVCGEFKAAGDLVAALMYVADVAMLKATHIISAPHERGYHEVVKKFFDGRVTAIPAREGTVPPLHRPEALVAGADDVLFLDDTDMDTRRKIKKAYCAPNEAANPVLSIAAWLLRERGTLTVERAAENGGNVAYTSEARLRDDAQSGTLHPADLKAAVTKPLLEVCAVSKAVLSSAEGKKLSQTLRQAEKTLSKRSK
The experiment in a line: Trypanosoma cruzi tyrosyl tRNA synthetase (TcYRS) _High Tyrosine SOP. Also: in the data most compounds retested in dose-response had high values. The format is functional. The note with it: 30 µM.

Experiment [8] deals with T4, Tyrosyl-tRNA synthetase, putative (Trypanosoma cruzi (strain CL Brener)). Nature of the experiment: Trypanosoma cruzi tyrosyl tRNA synthetase (TcYRS) SOP. The format is functional. Conditions: 30 µM.
In experiment [9] the target is Chromo domain-containing protein 1 (Saccharomyces cerevisiae (strain ATCC 204508 / S288c) (Baker's yeast)) (UniProt P32657). The experiment in a line: ScCHD-1 Enzyme Inhibition Assay. Also: in the data most compounds retested in dose-response had high values. The format is functional. The note with it: 30 µM.
Sequence of Chromo domain-containing protein 1 (Saccharomyces cerevisiae (strain ATCC 204508 / S288c) (Baker's yeast)) (P32657 whole entry, the tested form may be a part): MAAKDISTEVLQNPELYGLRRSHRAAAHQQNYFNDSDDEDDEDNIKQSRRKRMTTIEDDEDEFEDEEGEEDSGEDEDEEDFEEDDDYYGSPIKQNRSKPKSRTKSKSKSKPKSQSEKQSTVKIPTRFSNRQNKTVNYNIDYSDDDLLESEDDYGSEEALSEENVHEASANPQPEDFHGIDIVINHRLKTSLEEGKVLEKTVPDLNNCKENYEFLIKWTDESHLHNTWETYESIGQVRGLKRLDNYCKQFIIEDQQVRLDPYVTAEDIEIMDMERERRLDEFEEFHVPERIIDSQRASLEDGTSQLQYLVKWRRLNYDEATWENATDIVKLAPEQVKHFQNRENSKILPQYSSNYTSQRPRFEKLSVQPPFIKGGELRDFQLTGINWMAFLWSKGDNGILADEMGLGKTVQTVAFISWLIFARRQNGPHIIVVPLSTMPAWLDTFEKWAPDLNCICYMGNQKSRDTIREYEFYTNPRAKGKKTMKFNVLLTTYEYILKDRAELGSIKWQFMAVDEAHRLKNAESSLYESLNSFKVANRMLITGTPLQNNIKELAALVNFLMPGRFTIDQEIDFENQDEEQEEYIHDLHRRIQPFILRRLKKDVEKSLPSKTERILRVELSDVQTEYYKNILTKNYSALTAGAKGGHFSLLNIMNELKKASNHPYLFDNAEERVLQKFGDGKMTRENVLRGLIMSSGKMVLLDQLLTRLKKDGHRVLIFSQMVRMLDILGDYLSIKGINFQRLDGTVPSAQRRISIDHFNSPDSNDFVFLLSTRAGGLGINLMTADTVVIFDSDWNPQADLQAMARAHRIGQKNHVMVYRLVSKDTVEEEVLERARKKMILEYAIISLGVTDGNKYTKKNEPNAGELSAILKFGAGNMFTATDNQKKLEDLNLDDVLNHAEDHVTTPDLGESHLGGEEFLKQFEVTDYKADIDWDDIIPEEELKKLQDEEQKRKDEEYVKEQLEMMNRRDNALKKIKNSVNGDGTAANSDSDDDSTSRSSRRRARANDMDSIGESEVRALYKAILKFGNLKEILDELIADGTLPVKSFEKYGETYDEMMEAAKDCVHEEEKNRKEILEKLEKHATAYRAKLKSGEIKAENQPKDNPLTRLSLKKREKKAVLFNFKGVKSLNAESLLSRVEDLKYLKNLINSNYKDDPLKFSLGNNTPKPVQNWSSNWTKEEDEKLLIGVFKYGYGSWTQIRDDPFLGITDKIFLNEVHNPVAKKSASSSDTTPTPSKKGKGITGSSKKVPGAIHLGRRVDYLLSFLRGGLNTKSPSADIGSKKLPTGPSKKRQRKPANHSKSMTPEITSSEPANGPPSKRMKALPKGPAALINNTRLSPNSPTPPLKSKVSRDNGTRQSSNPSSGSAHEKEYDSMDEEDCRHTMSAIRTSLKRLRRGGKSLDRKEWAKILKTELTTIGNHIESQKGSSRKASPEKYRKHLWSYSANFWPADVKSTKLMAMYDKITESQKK

Sequence of Protein translocase subunit SecA (Escherichia coli (strain K12)) (P10408 whole entry): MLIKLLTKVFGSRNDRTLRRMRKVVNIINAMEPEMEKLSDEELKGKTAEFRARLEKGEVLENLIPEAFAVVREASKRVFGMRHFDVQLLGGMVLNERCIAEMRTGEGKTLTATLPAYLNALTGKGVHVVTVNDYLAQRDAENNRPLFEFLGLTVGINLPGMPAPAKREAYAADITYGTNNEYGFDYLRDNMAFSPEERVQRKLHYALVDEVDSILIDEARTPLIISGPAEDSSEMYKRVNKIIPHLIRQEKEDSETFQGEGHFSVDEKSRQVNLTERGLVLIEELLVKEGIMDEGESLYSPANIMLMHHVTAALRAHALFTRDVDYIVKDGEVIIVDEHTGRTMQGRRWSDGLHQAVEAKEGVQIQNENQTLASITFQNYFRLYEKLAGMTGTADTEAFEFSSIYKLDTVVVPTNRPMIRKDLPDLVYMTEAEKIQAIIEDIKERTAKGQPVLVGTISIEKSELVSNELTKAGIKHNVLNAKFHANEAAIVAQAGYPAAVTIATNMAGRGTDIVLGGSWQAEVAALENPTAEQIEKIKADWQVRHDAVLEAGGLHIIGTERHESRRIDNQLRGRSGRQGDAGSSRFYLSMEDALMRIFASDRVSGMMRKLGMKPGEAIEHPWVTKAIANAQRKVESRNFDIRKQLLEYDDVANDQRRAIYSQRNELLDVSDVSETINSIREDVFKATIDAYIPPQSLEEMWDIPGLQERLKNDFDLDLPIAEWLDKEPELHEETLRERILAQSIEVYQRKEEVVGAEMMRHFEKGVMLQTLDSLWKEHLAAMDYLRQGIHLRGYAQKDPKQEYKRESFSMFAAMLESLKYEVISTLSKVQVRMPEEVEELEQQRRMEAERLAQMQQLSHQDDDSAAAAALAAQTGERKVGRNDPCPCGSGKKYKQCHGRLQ

As for `CCc1nccn1C1CCCN(C(=O)c2ccc3[nH]cnc3c2)C1` (stereo unspecified), the Percent Effect is -7.22% in experiment [1]; 2.63% in experiment [2]; 2.64% in experiment [3]; 2.2% in experiment [4]; 5.36% in the experiment with Trypanosoma cruzi; 1.18% in experiment [5]. The Percent Effect was 9.3% in experiment [6]; 7.56% in the experiment filed under Homo sapiens; 8.51% in experiment [7]; 10.4% in experiment [8]; -0.611% in experiment [9].
For `COCc1cnc2n1CCN(Cc1cccnc1)C2C` (stereo unspecified), the Percent Effect is -1.07% in experiment [1]; 8% in experiment [2]; 0.686% in [3]; 6.43% in [4]; 3.28% in the experiment with Trypanosoma cruzi; -50.4% in [5]. In addition, the Percent Effect was -0.171% in experiment [6]; -15.6% in the experiment listed under Homo sapiens; 2.08% in experiment [7]; 5% in [8]; -2.32% in experiment [9].
With `CCOc1ccccc1C(CC(=O)Nc1nc(C)cs1)NC(C)=O` (stereo unspecified), the Percent Effect in experiment [1] was -1.09%; in experiment [2] it was 5.26%; in experiment [3] it was -0.999%; in experiment [4], 0.981%; in the experiment with Trypanosoma cruzi it was -2.63%; in experiment [5], 4.21%. In addition, the Percent Effect in [6] was 6.85%; in the experiment filed under Homo sapiens it was 10.1%; in experiment [7], 3.43%; in experiment [8], 9.76%; in experiment [9], -5.47%.
On to `NC(=O)C1CCN(C(=O)c2ccn(-c3ccc(F)cc3)n2)C1` (stereo unspecified), for which the Percent Effect in experiment [1] was -2.82%; in experiment [2], 5.41%; in experiment [3], 0.129%; in experiment [4], -2.22%; in the experiment on Trypanosoma cruzi, -6.96%; in experiment [5], 4.25%. The Percent Effect in experiment [6] came to 5.39%; in the experiment listed under Homo sapiens it was 6.15%; in experiment [7] it was 4.95%; in [8] it was 11%; in [9] it was 1.99%.
For `CS(=O)(=O)NC1CCc2c(ccc(=O)n2CC2CC2)C1` (stereo unspecified), the Percent Effect is -2.67% in experiment [1]; 10.7% in experiment [2]; 7.1% in experiment [3]; 2.38% in experiment [4]; -3.54% in the experiment on Trypanosoma cruzi; 2.56% in [5]. The Percent Effect was 10.7% in [6]; -2.08% in the experiment listed under Homo sapiens; 6.38% in experiment [7]; 14.1% in experiment [8]; 0.517% in experiment [9].
As to `CN(Cc1ccncc1)CC(c1cccs1)N1CCOCC1` (stereo unspecified), the Percent Effect in experiment [1] is -5.66%; in experiment [2] it was -29.7%; in experiment [3], -4.64%; in experiment [4] it was 13.6%; in the experiment on Trypanosoma cruzi, 8.63%; in experiment [5], -2.03%. Further, the Percent Effect was 5.57% in experiment [6]; 19.6% in the experiment listed under Homo sapiens; 5.94% in experiment [7]; 13.4% in [8]; -2.66% in experiment [9].
Turning to `Cc1noc2nc(C3CCN(Cc4cccnc4)CC3)cc(C(F)F)c12`, the Percent Effect in experiment [1] was -3.07%; in experiment [2], 1.35%; in experiment [3], 4.19%; in experiment [4], 1.16%; in the experiment with Trypanosoma cruzi, -6.32%; in experiment [5], -1.16%. For the same molecule, the Percent Effect in experiment [6] was 2.03%; in the experiment filed under Homo sapiens it was 25.1%; in [7] it was 2.15%; in experiment [8], 3.9%; in experiment [9], 1.36%.
In the case of `COc1c(CNC2CCCc3ccccc32)c(C)nn1C` (stereo unspecified), the Percent Effect was -7.16% in [1]; 21.6% in experiment [2]; -16.2% in [3]; 24% in [4]; 4.79% in the experiment on Trypanosoma cruzi; 2.23% in [5]. Further, the Percent Effect was 12.4% in experiment [6]; 7.25% in the experiment listed under Homo sapiens; 2.15% in experiment [7]; 13.6% in [8]; -5.73% in experiment [9].
With `Cn1ccc2c(C(=O)N3CCC(C(N)=O)CC3)cccc21`, the Percent Effect was 0.857% in experiment [1]; 14.7% in experiment [2]; 2.71% in experiment [3]; -1.54% in experiment [4]; -4.13% in the experiment with Trypanosoma cruzi; -9.68% in experiment [5]. For the same molecule, the Percent Effect was 13.1% in experiment [6]; 7.15% in the experiment filed under Homo sapiens; 8.47% in [7]; 17.9% in experiment [8]; -10.7% in experiment [9].
With `CC(=O)N(C)c1nc(CN2CCOC(Cn3cc(C)cn3)C2)cs1` (stereo unspecified), the Percent Effect is -1.65% in experiment [1]; 28.6% in [2]; -5.25% in experiment [3]; -17.3% in experiment [4]; 3.82% with Trypanosoma cruzi; -6.95% in [5]. In addition, the Percent Effect in [6] is 17.4%; in the experiment filed under Homo sapiens it was 16.8%; in experiment [7] it was 8.57%; in experiment [8] it was 30.6%; in experiment [9] it was -22.3%.
With `CCc1nc(NS(=O)(=O)c2ccc(F)cc2C)no1`, the Percent Effect in experiment [1] was -4.36%; in experiment [2] it was -2.67%; in [3] it was -5.09%; in experiment [4] it was 21.3%; with Trypanosoma cruzi, 8.67%; in experiment [5], -0.521%. Besides, the Percent Effect in experiment [6] was -0.872%; in the experiment filed under Homo sapiens, 15.9%; in [7], 0.546%; in experiment [8], 6.17%; in experiment [9], -1.94%.
